# The OligoGym collection
# Biological target: PPARGC1A
# Assay: pooled miR-30 sensor sort-seq; sequence = guide strand
# Conditions: shRNA
# Note: reference of the scale not given here.
row,Sequence,sensor-assay potency score (higher = more potent)
1,TTGTCTAGAGTCTTGGAGCTCC,0.145
2,TAGTTGTCTAGAGTCTTGGAGC,-1.01
3,TTGCTGTTGACAAATACTCTTC,-0.955
4,TTCGTCGTCAAAAACAGCTTGA,-0.0941
5,TTTATCACTTTCATCTTCGCTG,0.495
6,TAGGTAATGAAACCATAGCTGT,-0.856
7,TTACATTTGAATATTCTTGATT,0.253

# Biological target: PPCS
# Assay: as above
# Conditions: shRNA
row,Sequence,sensor-assay potency score (higher = more potent)
1,TAAATTTCCAAAGCCTTCCGAG,-0.661
2,TCTGATAGCAATAACTTGGTTT,0.221
3,TTCACCATCTCTAAGAGCCCTG,-0.3
4,TTTGGCACCATCTTCATTGTTA,0.148
5,TTGTAGTTTTCACCATCTCTAA,-1.34
6,TACAATAAACACAAAGGACTGT,0.367
7,TTGATGCTGATAAATTTCCAAA,-1.35
8,TAAACACAAAGGACTGTCGTGA,0.415
9,TTATCCACTATCTTCTCTTCTA,-0.111
10,TTCTCTTCTATCTCTACGCCTT,-0.45
11,TTCATTGTTATCTGCAGTGGGC,-0.306
12,TTTTTTTGTAGTTTTCACCATC,-0.312

# Biological target: PPEF1
# Assay: as above
# Conditions: shRNA
row,Sequence,sensor-assay potency score (higher = more potent)
1,TTGTATGTGAGTGAAATTCGGC,-0.494
2,TTATGCAAAATTTCTTTCGTGA,0.493
3,TTGTTCATCAGCATATTCGATG,-0.664
4,TAATGCTGAAACCAAATCCTAT,-0.921
5,TTTTCCATAGTATCCACTCTTT,-0.493
6,TAGTTTTCCAACATGAAGGAAA,-0.591
7,TTCATCAGCATATTCGATGGAC,-0.181
8,TAGTAGTTTTCTCTTGTGCTGT,-0.247
9,TTTTATTGTGCTTCGAGTCAGT,0.317
10,TAATCTTACCAATAACAGCTTG,-0.683
11,TATCGAGTCCACATAATCCCAT,-1.01
12,TTTTCTGTGGTCTTGAAGTTGG,-0.736

# Biological target: PPIA
# Assay: as above
# Conditions: shRNA
row,Sequence,sensor-assay potency score (higher = more potent)
1,TATTTCATAATCATAAACTTAA,-0.804
2,TCATCTTCAAATTTCTCCCCAT,-0.0656
3,TTTCACTTTGCCAAACACCACA,-0.879
4,TAAACTTAACTCTGCAATCCAG,-0.459
5,TAACCAAATCCTTTCTCTCCAG,-0.631
6,AAACTTAACTCTGCAATCCAGC,-0.893
7,TTGCTGGTCTTGCCATTCCTGG,-1.6
8,TTCTGCTGTCTTTGGGACCTTG,-0.756
9,TCTTCTTGCTGGTCTTGCCATT,-1.28
